The AC50 is the concentration at which the activity in the assay is half-maximal.

SMILES strings stand for the structures. The source made the active and inactive calls. The calls were made as follows: active = hit-call score of the fitted dose curve at least 0.9, where 1 is the maximum; inactive = score below 0.9.

The experiment can be described thus: BSK_LPS_SRB: Viability Assessment in the BioMAP Diversity Plus: LPS Assay (AID 2283079).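 Also: total protein by sulforhodamine B absorbance as a cytotoxicity measure; measured one day after compound addition; fitted in both directions against DMSO so loss or gain of signal counts.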 The conditions noted are these: primary human HUVEC with PBMC. Summed up:
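Cytotoxicity endpoint in human endothelial–PBMC co-culture: 24 h exposure, then SRB (0.1%) staining, 560 nm read.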
For `Cc1cc(C)nc(Nc2ccccc2)n1`, the result was inactive. As for `CC(C)Nc1nc(Cl)nc(NC(C)C)n1`, the outcome was inactive. As to `CO/N=C(/C1=NOCCO1)c1ccccc1Oc1ncnc(Oc2ccccc2Cl)c1F`, the AC50 is 11.4 µM (active).

Consider `CNC(=O)Oc1cccc2ccccc12`, for which the AC50 was 13.3 µM (active).

Take `COC(=O)c1c(C(F)F)nc(C(F)(F)F)c(C2=NCCS2)c1CC(C)C`: the AC50 is 31.9 µM (active).

Regarding `CC(C)(C)C(=O)C(Oc1ccc(Cl)cc1)n1cncn1` (stereo not given), the result was inactive. For `Clc1nc(Cl)nc(Nc2ccccc2Cl)n1`, the outcome was inactive. In the case of `CCCCOCN(C(=O)CCl)c1c(CC)cccc1CC`, the AC50 was 29.2 µM (active). As to `CCOc1nc(F)cc2nc(S(=O)(=O)Nc3c(Cl)cccc3Cl)nn12`, the result was inactive. For the compound `Cc1c(COC(=O)[C@@H]2[C@H](/C=C(\Cl)C(F)(F)F)C2(C)C)cccc1-c1ccccc1`, the outcome was inactive. Turning to `Nc1c(Cl)c(Cl)nc(C(=O)O)c1Cl`, the result was inactive. As to `O=C(O)c1c(Cl)ccc2cc(Cl)cnc12`, the result was inactive.

In the case of `C=C(C)CN(CC)c1c([N+](=O)[O-])cc(C(F)(F)F)cc1[N+](=O)[O-]`, the result was inactive. Regarding `CC(C)NC(=O)N1CC(=O)N(c2cc(Cl)cc(Cl)c2)C1=O`, the result was inactive. As for `Cc1ccc(N=CN(C)C=Nc2ccc(C)cc2C)c(C)c1`, the AC50 is 31.7 µM (active). Turning to `CCOP(=S)(OCC)Oc1nc(Cl)n(C(C)C)n1`, the result was inactive. As for `Cc1nc(N(C)C)nc(OC(=O)N(C)C)c1C`, the outcome was inactive. In the case of `C=CCOC(=O)C(C)(C)OC(=O)c1cc(-n2c(=O)cc(C(F)(F)F)n(C)c2=O)ccc1Cl`, the result was inactive. With `Nc1cnn(-c2ccccc2)c(=O)c1Cl`, the result was inactive. For `CCN(CC)C(=O)C(C)Oc1cccc2ccccc12` (stereo not given), the outcome was inactive. `Nc1c(Cl)c(F)nc(OCC(=O)O)c1Cl`: the result was inactive. For the compound `CCOP(=O)(OCC)Oc1nc(Cl)c(Cl)cc1Cl`, the AC50 was 10.7 µM (active). Regarding `CSC(=O)c1c(C(F)F)nc(C(F)(F)F)c(C(=O)SC)c1CC(C)C`, the AC50 is 26.3 µM (active). Consider `COP(=O)(OC)O/C(C)=C/C(=O)N(C)C`, for which the outcome was inactive. On to `COc1cc(OC)nc(NC(=O)NS(=O)(=O)c2ncccc2OCC(F)(F)F)n1`, for which the result was inactive. Regarding `CN=C=S`, the outcome was inactive.

For `COc1cc(Cl)c(OC)cc1Cl`, the result was inactive.

Take `COC(=O)N(C(=O)N1CO[C@@]2(C(=O)OC)Cc3cc(Cl)ccc3C2=N1)c1ccc(OC(F)(F)F)cc1`: the AC50 is 5.89 µM (active).

Consider `CC(C)C1(C)N=C(c2ncccc2C(=O)O)NC1=O` (stereo not given), for which the result was inactive. Same read-out and setting: as for `CN/C(=N\[N+](=O)[O-])NCc1cnc(Cl)s1`, the entry is “inactive”.

Regarding `Cn1c(-c2ccccc2)cc(-c2ccccc2)[n+]1C`, the outcome was inactive. `Clc1cccc(C(Cl)(Cl)Cl)n1`: the outcome was inactive. On to `COC(=O)NS(=O)(=O)c1ccc(N)cc1`, for which the result was inactive.

On to `Cc1cnc(C2=NC(C)(C(C)C)C(=O)N2)c(C(=O)O)c1` (stereo not given), for which the result was inactive. The same measure, in the same setting: as for `O=C(Nc1ccccc1-c1ccc(Cl)cc1)c1cccnc1Cl`, the entry is “inactive”.

The values above are taken from PubChem BioAssay (EPA / NIEHS).
